Assay outcomes as filed in PubChem BioAssay.
Pf Dd2 inh = inhibitors of Plasmodium falciparum Dd2 growth | Potency, µM (series often up to 28.9 µM), for inactives: at the highest dose activity, negative = inhibition, most hits filed as inhibitors | 120,000 tested, 4.3% active | P. falciparum Dd2 growth, SYBR Green, 72 h; active means well fitted inhibition curve with a large enough effect;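 further: plate controls were DMSO vehicle for no effect and reference drug for full effect; nearly all actives have a fitted effect of over 65% in size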
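Readout: SYBR Green fluorescence, 485 nm excitation, 535 nm emission, after ~16 h lysis at 37C. Before that, Dd2-infected red cells (2.5% hematocrit) grew 72 h with compound, 29 uM top final concentration.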
An asterisk follows results filed as active; [ ] = another dose, or the depositor's remark. The full list was thinned out, with hits kept by preference. Potency means the concentration at half of the fitted maximal effect.

Cc1cnc(C(=O)N[C@@H]2CCC[C@@H]2C(=O)N2CCN(C(C)C)CC2)cn1 was read as Pf Dd2 inh 9%.
Screening Cc1noc(C)c1CC(=O)NCC1CCN(c2cc(-c3ccccc3)[nH]n2)CC1 returned Pf Dd2 inh inactive.
`CN1CC(=O)N(C2CCCNC2)Cc2c(NCCO)ncnc21` (stereo not given) gave Pf Dd2 inh 15%.
For O=C(NCCCN1CCOCC1)c1ccc2c(c1)N(Cc1ccccc1)C(=O)c1ccccc1S2 the results were Pf Dd2 inh inactive.
Screening Cc1cccc(C)c1CN1CCCC12Cc1ccccc1CNC2=O (stereo not given) returned Pf Dd2 inh 2.5µM*.
COc1ccc(-c2noc(-c3nnn4c3COC(c3ccc(F)cc3)C4)n2)c(OC)c1 (stereo not given) was read as Pf Dd2 inh -4%.
Screening O=C1NC2(CCN(C(=O)C3CCCC3)CC2)COc2ccccc21 returned Pf Dd2 inh -19%[44.1 µM].
COCCNC(=O)C[C@@H]1C[C@H]2O[C@H](CNCc3cccnc3OC)[C@@H](O)[C@H]2O1 was read as Pf Dd2 inh 5%[44.1 µM].
Screening COc1ccc(CCc2nc3nccc(-c4ccc(OC)c(OC)c4)n3n2)cc1OC returned Pf Dd2 inh 13µM*.
Screening O=C(Cc1c[nH]c2ncc(-c3ccccc3F)cc12)NCc1cccnc1 returned Pf Dd2 inh -2%[44.1 µM].
Screening O=C(NC1CC(=O)N(c2ccc(Cl)cc2)C1)c1ccc(S(=O)(=O)N2CCOCC2)cc1 (stereo not given) returned Pf Dd2 inh inactive.
For COc1ccc(-c2ccc3c(c2)C(=O)N2CC[C@H](NC(=O)CSC)[C@H]2C(=O)N3)cc1 the results were Pf Dd2 inh inactive.
For CCCCc1cc(C[C@@H]2C[C@H](NC(=O)C(C)(C)C)C2(C)C)no1 the results were Pf Dd2 inh inactive.
`O=C1COc2ccc(-c3cn[nH]c3)nc2CN1Cc1ccc(C(F)(F)F)cc1` gave Pf Dd2 inh inactive.
For O=[S+]1([O-])NC2(CCN(CC3CCCCC3)C2)CNc2ccccc21 (stereo not given) the results were Pf Dd2 inh -11%.
Cc1ccc(-n2nc3c(N4CCC(C(=O)NC5CCCCC5)CC4)nnc(C)c3c2C)cc1 was read as Pf Dd2 inh 10%.
For O=C(Nc1ccc(F)c(F)c1)c1cc(S(=O)(=O)NC2CCCC2)ccc1F the results were Pf Dd2 inh 22%.
CCCN1CCC(N2CCC(C(=O)Nc3cccc(-c4cccc(F)c4)c3)CC2)CC1 was read as Pf Dd2 inh 2.2µM*.
For CCNC(=O)N1CCCC1c1noc(CCC(=O)NC(C)C)n1 (stereo not given) the results were Pf Dd2 inh 36%.
`CN1CCCCCC(O)c2cc(C(=O)NCc3cccc(C(F)(F)F)c3)ccc21` (stereo not given) gave Pf Dd2 inh 10µM*.
For COc1ccc(-c2nc3c(c(-c4ccccc4)n2)CN([S+](=O)([O-])c2c(C)noc2C)CC3)cc1 the results were Pf Dd2 inh 19%.
Screening CCC1=NS(=O)(=O)c2cc(NC(=O)C3CC3)ccc2N1CC(C)C returned Pf Dd2 inh 4.5µM*.
`CCOC(=O)N1CCc2c(sc3c2c(=O)n(CCc2ccccc2)c(=O)n3Cc2ccc(C)cc2C)C1` gave Pf Dd2 inh 2.5µM*.
For COC1CCC(C(=O)N2CCc3c(n(CCOc4ccccc4)n(-c4ccccc4)c3=O)C2)CC1 (stereo not given) the results were Pf Dd2 inh -7%.
For O=[S+]1([O-])NC2(CCN(Cc3ccsc3)CC2)COc2ccccc21 the results were Pf Dd2 inh -16%.
For O=C1[C@@H]2C[C@@H](CN2Cc2cccc(Cl)c2)Oc2ccccc2N1CC1CC1 the results were Pf Dd2 inh -11%[44.1 µM].
For CCN(CC)CCCNC(=O)Cc1csc2nc(-c3ccc(Cl)cc3)cn12 the results were Pf Dd2 inh 8.9µM*.
For O=C(NC1CCN(Cc2ccccc2)CC1)c1ccc(Cn2c(=O)c3ccccc3n(Cc3ccc(F)cc3)c2=O)cc1 the results were Pf Dd2 inh 10µM*.
O=C(Cc1ccc(OC(F)(F)F)cc1)N1CCC([C@@H]2CNC[C@H]2CO)CC1 was read as Pf Dd2 inh -17%.
Screening CCCC1=Nc2cc(C(=O)N3CCC(C)CC3)ccc2Sc2ccc(C)cc21 returned Pf Dd2 inh -23%.
Screening CCN(CC)CCCNc1sc(S(=O)(=O)c2ccccc2)nc1S(=O)(=O)c1ccc(Cl)cc1 returned Pf Dd2 inh 5.6µM*.
CC(=O)N1CCC2(CC1)CC(CC(=O)O)CCO2 (stereo not given) was read as Pf Dd2 inh 11%.
`O=C(c1ccccc1C(F)(F)F)N1C[C@@H](CO)[C@H](c2ccccn2)C1` gave Pf Dd2 inh 18%.
CN(C)c1nccnc1OC1CCN(C(=O)c2ccncc2)C1 (stereo not given) was read as Pf Dd2 inh inactive.
Screening COCCNC(=O)c1ccc2c(c1)N(C)C(CC(=O)NC(C)(C)CO)CO2 (stereo not given) returned Pf Dd2 inh -14%.
CCOC(=O)c1cc(-c2ccccc2)n(CCCC(=O)Nc2cccc(C)c2)c1C was read as Pf Dd2 inh inactive.
Screening CNC(=O)[C@H]1C[C@H](Oc2ccccc2)CN1C(=O)c1cccc(C)c1 returned Pf Dd2 inh -17%.
For Cc1ccccc1-c1cc(-c2c(C)noc2C)c2cncn2c1 the results were Pf Dd2 inh 3.2µM*.
Cc1cc(=O)[nH]c(CCNC(=O)c2ccc(C)c(N3CCNC3=O)c2)n1 was read as Pf Dd2 inh -9%.
Screening Cc1ccc(NC(=O)c2sc3nc(-c4cccs4)ccc3c2N)cc1F returned Pf Dd2 inh -4%.
`O=C(CSc1ccccn1)NC1CC(=O)N(C2Cc3ccccc3C2)C1` (stereo not given) gave Pf Dd2 inh -3%.
`Cc1ccccc1C(=O)Nc1ccc([C@H]2OCC(=O)N(C)[C@@H]2CO)cc1` gave Pf Dd2 inh 13%[44.1 µM].
Screening Cc1cc(C(=O)N2CCC(c3nc(C4CCOCC4)no3)CC2)nn1C returned Pf Dd2 inh 13%.
`O=C(NCc1ccccc1)N1CCC(N(C(=O)C2CC2)C2CCOCC2)CC1` gave Pf Dd2 inh 8%.
For Cc1ccc(SCC(=O)Nc2ccc3oc(-c4cccc(C)c4)nc3c2)cc1 the results were Pf Dd2 inh -4%.
`CC1=C(C(N)=O)C(c2ccc(F)cc2)n2nc(-c3ccccc3Cl)nc2N1` (stereo not given) gave Pf Dd2 inh 3%.
`COc1c(C)cccc1C(=O)NCC1CCN(c2cnn(C)c(=O)c2)C1` (stereo not given) gave Pf Dd2 inh -11%.
`CC(C)c1nc2c(c(-c3ccc(O)cc3)n1)CN(C(=O)c1ccccc1)CC2` gave Pf Dd2 inh -13%.
`CS(=O)(=O)N(C1CC1)C1CCOC2(CCN(C(=O)COc3ccccc3)CC2)C1` (stereo not given) gave Pf Dd2 inh inactive.
COc1ccc(-c2nnc(C[C@@H]3C[C@@H](C(C)C)[C@H](CO)C=C3C)o2)cc1 was read as Pf Dd2 inh 10µM*.
Screening CC(C)Cn1nc2n(c1=O)CCN(S(=O)(=O)Cc1ccccc1)CC2 returned Pf Dd2 inh 3%.
`COc1ccc(-c2noc(C(=O)O)c2[C@@H](C)NS(=O)(=O)CC(C)C)cc1` gave Pf Dd2 inh -3%[44.1 µM].
Screening CCOC(=O)C1CCN(C(=O)c2nn(-c3ccc(C)cc3)c(=O)c3c2c2ccccc2n3C)CC1 returned Pf Dd2 inh inactive.
O=C(Nc1cccc(F)c1)N1CCc2c(c3ccccc3n2CC2CC2)C1 was read as Pf Dd2 inh -8%.
For COc1cc(C2c3c(-c4ccccc4O)n[nH]c3C(=O)N2Cc2ccncc2)cc(OC)c1OC (stereo not given) the results were Pf Dd2 inh -10%.
